Records with an inconclusive call do not appear. Some compounds were tested as several samples or in several runs, with calls that do not always agree. Activity calls are given as the source filed them. Rule for the calls, unless noted: active = hit-call score of the fitted dose curve at least 0.9, where 1 is the maximum; inactive = score below 0.9.
Read-out: CD69, CD69 (gene 969)
Assay: BSK_LPS_CD69: BioMAP Diversity Plus: LPS Assay for CD69 Biomarker Activity (AID 2284303)
Details: primary human HUVEC with PBMC
Method: BSK_LPS is a cell-based, multiplexed-readout assay that uses umbilical vein endothelium and peripheral blood mononuclear cells, a human vascular primary cell co-culture, with measurements taken at 24 hours after chemical dosing in a 96-well plate.BSK_LPS_CD69 is an assay component measured in the BSK_LPS assay. It measures CD69 antibody related to regulation of gene expression using ELISA technology.Data from the assay component BSK_LPS_CD69 was analyzed at the endpoint, BSK_LPS_CD69, in the positive analysis fitting direction relative to DMSO as the negative control and baseline of activity. Using a type of binding reporter, gain or loss-of-signal activity can be used to understand protein changes. To generalize the intended target to other relatable targets, this assay endpoint is annotated to the 'cytokine' intended target family, where the subfamily is 'inflammatory factor'.
The levels of cell surface (or secreted, indicated by the prefix "s") biomarker endpoints were measured by ELISA. Overt cytotoxicity to cells in confluent adherent cultures (all systems other than the BT system) was assessed by measuring total protein levels using sulforhodamine B (SRB) staining in parallel cultures at the time of biomarker measurements, indicated as SRB endpoints. For proliferation assays for adherent cell types, individual cell types are cultured at sub-confluence and relative cell numbers quantified by SRB staining at time points optimized for each system (48 h: 3C and CASM3C systems; 72 h: BT and HDF3CGF systems; 96 h: SAg system). SRB was performed by staining cells with 0.1% SRB after fixation with 10% TCA and reading wells at 560 nm.Viability and proliferation of PBMC (T cells) was quantified by Alamar Blue reduction for the SAg and BT systems. For PBMC viability (referred to as PBMC Cytotoxicity within the assay endpoint names), cells were plated (75,000/well in a 96-well plate) and then chemical samples added for 1 h before addition of activators, SEB and TSST-1 (20 ng/mL final concentration each). Cells were incubated for 90 h. Then, Alamar Blue (20 uL/well) (Invitrogen, Cat DAL1100) was added for 6 h, and the plates were read with a fluorescence microplate reader at 546/580 nm (excitation/emission). For PBMC proliferation, cells were plated and activated as above but incubated for only 16 h prior to addition of Alamar Blue. Plates were read after 6 h.

**Q.** Which outcome does the source give for `CC(=O)OC(c1ccccc1)C(Cl)(Cl)Cl` (centres undefined) here?
**A.** Its outcome is “inactive”.

**Q.** Which outcome does the source give for `COC(=O)Cc1ccccc1` here?
**A.** Its outcome is “inactive”.

**Q.** For `O=C(O)CCC(F)(C(F)(F)F)C(F)(F)F`, which outcome is on record?
**A.** The outcome was “inactive”.

**Q.** With `O=C(O)C(F)(F)C(F)(F)C(F)(F)C(F)(F)C(F)(F)C(F)(F)F` as the compound, how does the outcome read?
**A.** The outcome was “inactive”.

**Q.** With `O=C(O)C(F)(F)C(F)(F)C(F)(F)C(F)(F)C(F)(F)C(F)(F)C(F)(F)C(F)(F)C(F)(F)C(F)(F)F` as the compound, how does the AC50 read?
**A.** Its AC50 is 3.33 µM (active).

**Q.** What about the outcome of the same compound?
**A.** Its outcome is “inactive”.

Tested on: IYD (gene 389434)
Assay: CCTE_GLTED_hIYD: CCTE's human Iodotyrosine Deiodinase (xIYD) Inhibition Assay, Great Lakes Toxicology and Ecology Division (GLTED) Lab (AID 2284317; active = hit-call score of the fitted dose curve at least 0.9, where 1 is the maximum;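 note: cell-free human IYD enzyme made in baculovirus insect cells; iodide freed from monoiodotyrosine measured by cerium arsenite color change at 420 nm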)
Details: not given
Summary of the method: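 In the IYD assay, iodide released from MIT by insect-cell-expressed human enzyme was quantified after 3 h via Sandell-Kolthoff rate at 420 nm, with plate-wise normalization to MNT and solvent controls.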

**Q.** For `CC(C)(c1ccccc1)c1ccc(O)c(C(C)(C)c2ccccc2)c1`, which AC50 is on record?
**A.** The AC50 was 29.2 µM (active).

**Q.** With `CC(C)(c1ccc(OCC2CO2)cc1)c1ccc(OCC2CO2)cc1` (centres undefined) as the compound, how does the outcome read?
**A.** The outcome was “inactive”.

**Q.** For `CCCCCCCCc1ccc(O)cc1`, which AC50 is on record?
**A.** The AC50 was 35.7 µM (active).

**Q.** Which AC50 does the source give for `O=C1C(Cl)=C(Cl)C(=O)c2ccccc21` here?
**A.** The AC50 was 55 µM (active).

**Q.** For `C=CC(=O)OCCCCCC(C)C`, which outcome is on record?
**A.** The outcome was “inactive”.

**Q.** With `C=CC#N` as the compound, how does the outcome read?
**A.** The outcome was “inactive”.

**Q.** Which AC50 does the source give for `CC(C)(C)CC(C)(C)c1ccc(O)cc1` here?
**A.** Its AC50 is 66.8 µM (active).

**Q.** With `O=C(O)C(F)(F)C(F)(F)C(F)(F)C(F)(F)C(F)(F)C(F)(F)C(F)(F)C(F)(F)C(F)(F)C(F)(F)F` as the compound, how does the AC50 read?
**A.** The AC50 was 51.3 µM (active).

**Q.** For `CCC(C)(C)c1ccc(O)c(C(C)(C)CC)c1`, which AC50 is on record?
**A.** Its AC50 is 37 µM (active).

**Q.** With `O=C1C2(Cl)C3(Cl)C4(Cl)C(Cl)(Cl)C5(Cl)C3(Cl)C1(Cl)C5(Cl)C24Cl` (centres undefined) as the compound, how does the AC50 read?
**A.** Its AC50 is 40.1 µM (active).

**Q.** Which outcome does the source give for `CCC[CH2][Sn]([CH2]CCC)([CH2]CCC)[O]C(=O)c1ccccc1` here?
**A.** Its outcome is “inactive”.

**Q.** For `COP(=O)(OC)O/C(=C\Cl)c1cc(Cl)c(Cl)cc1Cl`, which outcome is on record?
**A.** The outcome was “inactive”.

Tested on: not listed separately
Assay: CCTE_Mundy_HCI_iCellGluta_NOG_NeuriteLength: CCTE's Neurite Outgrowth Assay in iCellGluta cells for Neurite Length, Mundy Lab (AID 2284318; active = hit-call score of the fitted dose curve at least 0.9, where 1 is the maximum)
Details: not given
Summary of the method: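 Automated high-content imaging of betaIII-tubulin (Alexa Fluor-488) and Hoechst-stained cells gave neurite length, normalized to the DMSO baseline.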

**Q.** With `C=C(C)C(=O)[O][Sn]([CH2]CCC)([CH2]CCC)[CH2]CCC` as the compound, how does the AC50 read?
**A.** Its AC50 is 0.241 µM (active).

**Q.** For `O=C(O)C(F)(F)C(F)(F)C(F)(F)C(F)(F)C(F)(F)C(F)(F)F`, which outcome is on record?
**A.** The outcome was “inactive”.

**Q.** Which AC50 does the source give for `O=C1C2(Cl)C3(Cl)C4(Cl)C(Cl)(Cl)C5(Cl)C3(Cl)C1(Cl)C5(Cl)C24Cl` (centres undefined) here?
**A.** Its AC50 is 15 µM (active).

**Q.** For `COP(=O)(OC)O/C(=C\Cl)c1cc(Cl)c(Cl)cc1Cl`, which AC50 is on record?
**A.** Its AC50 is 51.5 µM (active).

Tested on: not listed separately
Assay: CCTE_Deisenroth_5AR_NBTE_donor: CCTE's 5alpha-reductase NanoBRET Target Engagement Assay […], Deisenroth Lab (AID 2284319)
Details: actives raise or lower the signal
Summary of the method: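 HEK293T cells transiently expressing SRD5A2-NanoLuc, exposed 5 h to chemicals (8 points, 10 nM - 29.9 uM), with testosterone tracer for the final 2 h. Donor luminescence at 460 nm read after Nano-Glo substrate plus extracellular NanoLuc inhibitor; bidirectional fit versus DMSO.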

**Q.** For `c1cc[c]([Hg][c]2ccccc2)cc1`, which outcome is on record?
**A.** Its outcome is “inactive”.

**Q.** Which outcome does the source give for `O=C(OC1CCCCC1)c1ccccc1C(=O)OC1CCCCC1` here?
**A.** The outcome was “inactive”.

**Q.** With `CC(C)(c1ccc(OCC2CO2)cc1)c1ccc(OCC2CO2)cc1` (centres undefined) as the compound, how does the outcome read?
**A.** Its outcome is “inactive”.

**Q.** For `CCN1CCC2(CC1)COc1cc3c(cc12)N(C(=O)c1ccc(-c2ccc(-c4nnc(C)o4)cc2C)cc1)CC3`, which AC50 is on record?
**A.** The AC50 was 2.7 µM (active).

**Q.** For `C[C@@H]1C[C@@H]([C@H](O)CC2CC(=O)NC(=O)C2)C(=O)[C@@H](C)C1`, which outcome is on record?
**A.** The outcome was “inactive”.

**Q.** For `CCOP(=S)(OCC)Oc1nc(Cl)c(Cl)cc1Cl`, which outcome is on record?
**A.** Its outcome is “inactive”.

**Q.** For `N#CN=C(N)N`, which outcome is on record?
**A.** The outcome was “inactive”.

**Q.** With `C=C(C)C(=O)[O][Sn]([CH2]CCC)([CH2]CCC)[CH2]CCC` as the compound, how does the AC50 read?
**A.** The AC50 was 5.38 µM (active).

**Q.** For `O=C1C(Cl)=C(Cl)C(=O)c2ccccc21`, which AC50 is on record?
**A.** Its AC50 is 50 µM (active).

**Q.** With `CCC1(c2ccc(N)cc2)CCC(=O)NC1=O` (centres undefined) as the compound, how does the outcome read?
**A.** Its outcome is “inactive”.

**Q.** For `CC(=O)[O][Hg][c]1ccccc1`, which AC50 is on record?
**A.** The AC50 was 27.1 µM (active).

**Q.** Which outcome does the source give for `O=C(O)C(F)(F)C(F)(F)C(F)(F)C(F)(F)C(F)(F)C(F)(F)C(F)(F)C(F)(F)C(F)(F)C(F)(F)F` here?
**A.** Its outcome is “inactive”.

**Q.** For `CCC[CH2][Sn]([CH2]CCC)([CH2]CCC)[O]C(=O)c1ccccc1`, which AC50 is on record?
**A.** The AC50 was 5.2 µM (active).

**Q.** With `O=C(Nc1ccc2[nH]ccc2c1)c1cc2cc(F)ccc2n1Cc1cccc(F)c1` as the compound, how does the outcome read?
**A.** Its outcome is “inactive”.

**Q.** With `C[C@H]1CCCC(=O)CCC/C=C/c2cc(O)cc(O)c2C(=O)O1` as the compound, how does the outcome read?
**A.** Its outcome is “inactive”.

**Q.** Which outcome does the source give for `O=[N+]([O-])c1ccc(O)c([N+](=O)[O-])c1` here?
**A.** Its outcome is “inactive”.

Tested on: not listed separately
Assay: CCTE_Deisenroth_5AR_NBTE_acceptor: CCTE's 5alpha-reductase NanoBRET Target Engagement Assay - Autofluorescence Screen, Deisenroth Lab (AID 2284321);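 note: compound fluorescence in the acceptor channel under 460 nm excitation flags autofluorescence artifacts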
Details: actives raise or lower the signal
Summary of the method: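 Acceptor-channel fluorescence flags artifacts, with excitation fixed at 460 nm. Nominal 100 uM chemical samples were read in triplicate runs, and signal changes were fitted in both directions relative to DMSO.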

**Q.** Which outcome does the source give for `c1cc[c]([Hg][c]2ccccc2)cc1` here?
**A.** Its outcome is “inactive”.

**Q.** Which outcome does the source give for `O=C(OC1CCCCC1)c1ccccc1C(=O)OC1CCCCC1` here?
**A.** Its outcome is “inactive”.

**Q.** For `CC(C)(c1ccc(OCC2CO2)cc1)c1ccc(OCC2CO2)cc1` (centres undefined), which outcome is on record?
**A.** Its outcome is “inactive”.

**Q.** With `CCN1CCC2(CC1)COc1cc3c(cc12)N(C(=O)c1ccc(-c2ccc(-c4nnc(C)o4)cc2C)cc1)CC3` as the compound, how does the AC50 read?
**A.** Its AC50 is 2.17 µM (active).

**Q.** For `C[C@@H]1C[C@@H]([C@H](O)CC2CC(=O)NC(=O)C2)C(=O)[C@@H](C)C1`, which outcome is on record?
**A.** The outcome was “inactive”.

**Q.** Which outcome does the source give for `CCOP(=S)(OCC)Oc1nc(Cl)c(Cl)cc1Cl` here?
**A.** Its outcome is “inactive”.

**Q.** For `N#CN=C(N)N`, which outcome is on record?
**A.** The outcome was “inactive”.

**Q.** With `C=C(C)C(=O)[O][Sn]([CH2]CCC)([CH2]CCC)[CH2]CCC` as the compound, how does the AC50 read?
**A.** The AC50 was 5.27 µM (active).

**Q.** For `O=C1C(Cl)=C(Cl)C(=O)c2ccccc21`, which outcome is on record?
**A.** The outcome was “inactive”.

**Q.** Which outcome does the source give for `CCC1(c2ccc(N)cc2)CCC(=O)NC1=O` (centres undefined) here?
**A.** Its outcome is “inactive”.

**Q.** For `CC(=O)[O][Hg][c]1ccccc1`, which AC50 is on record?
**A.** Its AC50 is 25.3 µM (active).

**Q.** Which outcome does the source give for `O=C(O)C(F)(F)C(F)(F)C(F)(F)C(F)(F)C(F)(F)C(F)(F)C(F)(F)C(F)(F)C(F)(F)C(F)(F)F` here?
**A.** The outcome was “inactive”.

**Q.** Which AC50 does the source give for `CCC[CH2][Sn]([CH2]CCC)([CH2]CCC)[O]C(=O)c1ccccc1` here?
**A.** Its AC50 is 6.56 µM (active).

**Q.** Which outcome does the source give for `O=C(Nc1ccc2[nH]ccc2c1)c1cc2cc(F)ccc2n1Cc1cccc(F)c1` here?
**A.** Its outcome is “inactive”.

**Q.** Which outcome does the source give for `C[C@H]1CCCC(=O)CCC/C=C/c2cc(O)cc(O)c2C(=O)O1` here?
**A.** The outcome was “inactive”.

**Q.** For `O=[N+]([O-])c1ccc(O)c([N+](=O)[O-])c1`, which outcome is on record?
**A.** Its outcome is “inactive”.

Reference: PubChem BioAssay (EPA / NIEHS)
